Cav32 inh – human Cav3.2 channel inhibition, primary screen. O95180. Cav3.2-expressing cells, Fluo-4 calcium fluorescence FDSS; stronger effect = lower value. B-score at 10 µM. hit rate 4% among 100,000;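 active means single-dose well whose peak fluorescence ratio is a statistical outlier from its plate by either plate-standardised score or position-corrected B-score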
CYP2C19 activ – cytochrome P450 2C19 (human) activation | P33261 | recombinant CYP2C19, luciferin-H EGE luminescence; stronger effect = higher value; 0 = fully inhibited enzyme, 1 = untreated enzyme | activation factor at 5 µM | 96,000 tested, under 10 active;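 active means activation factor of at least 2 at 5 µM in the primary screen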;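 further: 0 = wells with 2.5 mM tranylcypromine and 1 = vehicle-only wells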
Target sequence (P33261 whole entry, looked up): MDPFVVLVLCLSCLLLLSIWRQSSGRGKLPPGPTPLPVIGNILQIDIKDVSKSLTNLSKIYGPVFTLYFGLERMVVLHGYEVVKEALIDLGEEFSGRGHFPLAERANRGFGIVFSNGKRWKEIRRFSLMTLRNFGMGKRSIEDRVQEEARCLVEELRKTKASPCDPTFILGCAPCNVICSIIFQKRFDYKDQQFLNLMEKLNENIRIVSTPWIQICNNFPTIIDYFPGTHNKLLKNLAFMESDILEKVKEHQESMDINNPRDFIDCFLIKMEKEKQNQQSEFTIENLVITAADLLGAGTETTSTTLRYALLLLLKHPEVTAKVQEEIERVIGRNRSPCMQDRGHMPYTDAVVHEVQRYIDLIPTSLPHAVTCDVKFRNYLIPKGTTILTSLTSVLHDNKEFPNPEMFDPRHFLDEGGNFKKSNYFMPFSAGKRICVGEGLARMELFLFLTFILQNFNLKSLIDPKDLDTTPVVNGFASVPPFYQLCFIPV
CYP2C9 inh – human CYP2C9 inhibition. P11712. CYP2C9 Supersomes, luciferin-H conversion, luminescence. inhibition, % at 5 µM. hit rate 20% among 96,000;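 active means blocking of liver enzyme CYP2C9 beyond about 50% at 5 µM, limit read from the data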
CYP2C9 activ – CYP2C9 (human) activation. recombinant CYP2C9, luciferin-H conversion, luminescence; stronger effect = higher value; factor 1 = untreated enzyme, 0 = blocked. AID 1024. activation factor at 5 µM. hit rate 1.4% among 96,000;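 active means activation factor of 2 or more for CYP2C9 at a 5 µM dose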;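 further: 0 = sulfaphenazole-blocked wells and 1 = vehicle-only wells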
CYP2C19 inh – human CYP2C19 inhibition. P33261. CYP2C19 Supersomes, luciferin-H EGE luminescence, 30 min. inhibition, % at 5 µM. hit rate 21% among 96,000;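 active means CYP2C19 inhibition above a set limit at 5 µM in the primary screen, cut at about 50% in these data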;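 further: plate controls were negative control wells for no effect and 2.5 mM tranylcypromine positive control for full effect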
* = called active by the depositor; · = no result given. Compounds with a hit are over-represented: about 27% of the library has one in this group of screens.

SMILES | Cav32 inh | CYP2C19 activ | CYP2C9 inh | CYP2C9 activ | CYP2C19 inh
CCc1nnc(NC(=O)CSc2nnc(-c3cc4ccccc4cc3O)n2CCOC)s1 | -0.642 | 0.9 | 53.7* | 0.5 | 11.2
OC12CCCCC1C(c1ccc3c(c1)OCO3)N(Cc1ccccc1F)CC2 (centres undefined) | · | 0 | 94.7* | 0.1 | 97.5*
CC(C)C(OC(=O)c1ccco1)C(=O)NCc1ccco1 (centres undefined) | 0.998 | 1 | -13.0 | 1.1 | -3.2
CCN(CC)c1ccc(NC(=O)CSc2nc3ccccc3c(=O)[nH]2)cc1 | · | 0.8 | 38.1 | 0.6 | 19.0
CCOc1ccc(C(C)(C)C)cc1S(=O)(=O)N1CC(C)OC(C)C1 (centres undefined) | -2.49 | 0.2 | 63.0* | 0.4 | 79.2*
CCOC(=O)c1sc(NC(=O)c2ccccc2)cc1C | 0.259 | 0.8 | 27.5 | 0.7 | 23.8
Cc1cc(=O)cc(C)n1-c1ccc2c(c1)nc(C)n2-c1ccccc1 | -0.0163 | 1.1 | -11.5 | 1.1 | -6.1
COc1ccc(-c2nc(C#N)c(N3CCCCCC3)o2)cc1OC | -0.621 | 0.7 | 51.9* | 0.5 | 33.8
COc1ccc(S(=O)(=O)N(C)CC(=O)Nc2cccc(C(C)=O)c2)cc1C | 1.02 | 0.5 | -30.1 | 1.3 | 46.7
CCOC(=O)C1CCCN(C(=O)c2cc(Cl)ccc2Cl)C1 (centres undefined) | 1.07 | 0 | 93.9* | 0.1 | 96.7*
O=C(Nc1cccnc1)c1ccc(COc2ccccc2Cl)o1 | 2.55 | 0.5 | 21.1 | 0.8 | 46.5
O=c1c2ccccc2nnn1CSc1nnc(-c2ccc3c(c2)OCO3)o1 | 0.873 | 1 | 21.1 | 0.8 | 4.3
COc1ccc(-c2nc3ccccc3s2)cc1O | 0.124 | 0.6 | 71.9* | 0.3 | 40.9
COc1ccc(-c2nc(C#N)c(NC(C)C)o2)cc1 | -0.639 | 0.1 | -1.2 | 1 | 85.9*
Fc1ccccc1C(c1nnnn1Cc1ccc2c(c1)OCO2)N1CCN(Cc2ccco2)CC1 (centres undefined) | 0.327 | 0.8 | -20.5 | 1.2 | 22.7
Cc1cc(Cl)cc(Br)c1OCCCCn1cncn1 | -0.0728 | 0 | 73.1* | 0.3 | 97.8*
Cc1csc(NC(=O)CSc2nc3ccccc3s2)n1 | -7.01* | 0.7 | -1.1 | 1 | 28.8
O=C(OCC(=O)N1CCN(C(=O)c2ccco2)CC1)c1cc(-c2ccco2)nc2ccccc12 | 1.02 | 0.9 | 28.1 | 0.7 | 13.2
Cc1cc(C(=O)O)c(CSCc2cc(C(=O)O)oc2C)o1 | · | 0.8 | -74.6 | 1.7 | 22.3
CC(C)C(=O)Nc1ccc(Nc2ccccc2)cc1 | -0.0502 | 0.5 | 55.2* | 0.4 | 54.6*
C[C@H]1[C@H](C)CC[C@]2(C)CC[C@]3(C)C(=CC[C@@H]4[C@@]5(C)CC[C@@H](O)[C@](C)(C(=O)O)[C@@H]5CC[C@]43C)[C@H]12 | -2.34 | · | · | · | ·
COc1ccccc1CN(C(=O)c1ccco1)C(C(=O)NC1CCCC1)c1ccncc1 (centres undefined) | 0.315 | 0.4 | 41.6 | 0.6 | 62.6*
Cc1cc2c(=O)n(CC(=O)N3CCN(c4ccccc4)CC3)cnc2s1 | 1.02 | 1.1 | -13.1 | 1.1 | -7.3
CCC1CCCCN1Cc1nc2c(c(=O)n(C)c(=O)n2C)n1Cc1cccc2ccccc12 (centres undefined) | -0.0293 | 0.9 | 40.3 | 0.6 | 9.7
CSCC[C@H](Nc1ncnc2sc(C)c(C)c12)C(=O)O | 0.439 | 1.1 | 83.1* | 0.2 | -6.8
SMILES | Cav32 inh | CYP2C19 activ | CYP2C9 inh | CYP2C9 activ | CYP2C19 inh
COc1ccc(OCc2ccc(C(=O)NN)cc2)cc1 | -0.131 | 0.1 | 69.3* | 0.3 | 92.1*
CCC1CCCCN1C(=O)CSc1nnc(-c2ccco2)o1 (centres undefined) | -0.0194 | · | · | · | ·
C=CCN1C(=O)C(Cc2ccc(OCC)cc2)S/C1=N\N=C\c1cccs1 (centres undefined) | -2.61 | 0.7 | 54.1* | 0.5 | 30.0
COc1cc2c(cc1NC(=O)/C=C/c1ccccc1)oc1ccccc12 | -1.06 | 0.8 | 77.5* | 0.2 | 15.1
CCOc1cc2[nH]c(=O)n(Cc3ccccc3)c(=O)c2cc1OCC | 1.17 | 0.9 | 1.4 | 1 | 11.1
Cc1nc2sccn2c(=O)c1CCN1CCC(=C(c2ccccc2)c2ccc(F)cc2)CC1 | -4.16 | · | · | · | ·
CCC(=O)N1CCN(c2nc3ccccc3s2)CC1 | 0.967 | 0.5 | 33.5 | 0.7 | 47.6
CCc1nc(NCCN2CCOCC2)c(C#N)c2c1CCCC2 | -0.414 | 0.3 | 9.6 | 0.9 | 68.7*
CCOc1ccc(S(=O)(=O)Nc2cc(Sc3ncn[nH]3)c3oc(=O)sc3c2)cc1 | -0.0202 | 0.3 | 66.8* | 0.3 | 69.0*
O=C(NCc1ccc(F)cc1)c1cc(-c2ccco2)on1 | -0.782 | 0.9 | -6.1 | 1.1 | 7.1
O=C(CS(=O)(=O)Cc1ccccc1)Nc1ncccn1 | -0.0182 | 0.9 | 4.6 | 1 | 13.2
CCOc1ccc2nc(NC(=O)Cn3cnc4c3c(=O)n(C)c(=O)n4C)sc2c1 | 0.159 | 0.3 | 14.8 | 0.9 | 69.1*
Cc1cc(N2C(=O)CC(C(C)c3ccccc3)C2=O)no1 (centres undefined) | -0.828 | · | · | · | ·
O=C(NNc1ccc(C2CCCCC2)cc1)C(O)(c1ccccc1)c1cccs1 (centres undefined) | -1.53 | 0.8 | 28.3 | 0.7 | 17.3
COC(=O)C1=C(C)N(Cc2ccco2)C(=O)C1 | -0.0492 | 0.7 | -2.9 | 1 | 27.1
CN(C(=O)c1coc(=O)c2ccccc12)c1ccc(F)cc1 | · | 0.8 | 58.8* | 0.4 | 24.6
O=C(CCc1ccccc1)Nc1cc(Cl)ccc1O | -4.27 | 0 | 88.1* | 0.1 | 99.4*
O=C(Cc1ccccc1)N/N=C/c1ccc(OCC(=O)Nc2ccccc2)cc1 | 0.524 | 1.1 | 9.1 | 0.9 | -5.6
Cc1nc(-n2nnc3ccccc32)c2c3c(sc2n1)CCCC3 | -1.02 | 0.5 | 59.4* | 0.4 | 54.8*
COc1ccc(Br)cc1S(=O)(=O)N1CCOCC1 | 0.347 | 0.6 | -33.7 | 1.3 | 43.5
CCCCCCN(C(=O)CCCCCN1C(=O)NC(c2ccc(-c3ccccc3)cc2)C(C(=O)OCc2ccccc2)=C1C)C(C(=O)NCCCC)c1cccc(C(=O)OC)c1 (centres undefined) | -0.139 | · | · | · | ·
Cn1c(NCc2c(O)ccc3ccccc23)nc2ccccc21 | · | 1 | -6.4 | 1.1 | 3.1
Cc1cc(C)c2cc(CN(Cc3ccc4c(c3)OCO4)Cc3nnnn3Cc3ccco3)c(=O)[nH]c2c1 | -0.982 | 0.3 | 80.5* | 0.2 | 67.2*
COCCNS(=O)(=O)c1ccc2c(c1)C(=O)c1cc(S(=O)(=O)NCCOC)ccc1-2 | -0.0841 | 0.9 | 64.1* | 0.4 | 5.8
COc1cc2cc(C(c3nnnn3C3CCCCC3)N(C)C3CCCCC3)c(=O)[nH]c2cc1OC (centres undefined) | -3.22 | 0.4 | 50.5* | 0.5 | 62.4*
SMILES | Cav32 inh | CYP2C19 activ | CYP2C9 inh | CYP2C9 activ | CYP2C19 inh
C#CC[N+](C)(C)C(C#Cc1ccccc1)CC=C (centres undefined) | 0.355 | 1.1 | 2.9 | 1 | -8.1
COc1cc(C=O)cc(OC)c1OS(=O)(=O)c1ccc(NC(C)=O)cc1 | 1.99 | 0.1 | -181.5 | 2.8* | 91.2*
O=c1c(-c2ccc(Br)cc2)coc2c(CN3CCOCC3)c(O)ccc12 | -0.045 | 0.8 | 57.8* | 0.4 | 18.9
O=C(CSc1nc2ccccc2o1)NCc1ccc2c(c1)OCO2 | -3.02 | 0 | 95.0* | 0.1 | 100.4*
O=C(Nc1nnc(-c2ccccc2)o1)Nc1ccccc1Cl | · | 0.4 | 34.4 | 0.7 | 56.5*
CN(C)/C=N/c1c(C(=O)NCc2ccccc2)nnn1Cc1ccccc1 | -0.241 | 1 | 6.3 | 0.9 | -0.4
CCOc1ccc(C2C(C#N)=C(N)SC(N)=C2C#N)cc1OCC | 0.181 | 0.4 | 83.9* | 0.2 | 57.9*
CCN(CC)C(=O)CN(c1cc2c(cc1OC)oc1ccccc12)S(=O)(=O)c1ccc(C)cc1 | -1.72 | 0.8 | 13.5 | 0.9 | 15.1
Cc1cc(OCC(=O)Nc2ccncc2)cc(C)c1Br | -1.35 | 0 | 99.0* | 0 | 99.5*
